# Measured values reported in PubChem BioAssay (NCATS).
# Inconclusive results are not listed. Active and inactive are the calls of the source. Calls come from the whole dose curve; as a rule, active = well fitted cell-killing curve with a large enough effect; inconclusive = small, poorly fitted or top-dose-only effect; inactive = no such curve, though single readings can be large or run the other way.
# Assay: qHTS of pediatric cancer cell lines to identify multiple opportunities for drug repurposing: Primary screen for SK-N-SH cells (AID 1347098); note: nearly all actives have a fitted effect of over 65% in size
# Details: SK-N-SH viability, CellTiter-Glo luminescence, 48 h; series mostly up to 57 µM; activity change, negative = cytotoxic: at the top concentration
# From the text: Drug repurposing or repositioning has been offered as a strategy for drug development in oncology programs. This approach has special potential for childhood cancers and other rare or orphan diseases, where the expected return on new drug development has been a disincentive to pharmaceuticals.
# In this project we exploit the poly-pharmacology of drugs to discover new indications via phenotypic screening of a panel of 19 well-characterized cell lines derived from solid tumors seen in children and adolescents. The goal is to identify approved drugs with previously unrecognized anticancer properties that has the potential to reveal new mechanisms and biological processes involved in carcinogenesis or drug resistance. We employed a titration-based paradigm (quantitative high-throughput screening or qHTS), where all compounds were tested at multiple concentrations for their effect on cell viability. Concentration-response curves (CRCs) were derived directly from the primary screen, and both potency and efficacy values were used to identify compounds with robust bioactivity profiles. We screened the NIH Chemical Genomics Center (NCGC) Pharmaceutical Collection (NPC) and Mechanism Interrogation Plate (MIPE) small molecule collections of approved and investigational compounds against these cell lines; and measured metabolically active cells after 48 hours of compound treatment as a proxy for cell viability.
# Assay Submitter: Nathalia J. Martinez, National Center for Advancing Translational Sciences, National Institutes of Health, Rockville, MD, USA; email: natalia.martinez@nih.gov
# [1] Shen, M et al. Quantitative high-throughput phenotypic screening of pediatric cancer cell lines identifies multiple opportunities for drug repurposing. Oncotarget 2017 Dec 19;9(4):4758-4772. PMID 29435139.
# The cells were obtained from University of North Carolina (UNC), Pediatric Preclinical Testing Program (PPT), and Coriell Institute (CI).
# qHTS cell viability assay:
# Cells were assayed in growth media at a density of 500-1,000 cells/well. Five microliters of cells were dispensed into 1,536-well, white, solid-bottom, TC-treated plates (Greiner Bio One) using a multidrop dispenser and incubated at 37 degrees C, 5% CO2, under a humidified atmosphere for 5 hours. Twenty-three nanoliters of compounds and controls (neutral control DMSO or positive control bortezomib at final concentration of 2.3 µM) were subsequently transferred by Kalypsys pintool. For primary screens, the MIPE collection was tested at 11-point dilutions (final concentrations range from 0.78 nM to 46 µM) and the NPC collection at 8-point dilutions (final concentrations range from 0.59 nM to 46 µM). Compounds tested in follow-up screens were assayed at 11-point dilutions. Cells were incubated for 48 hours, followed by addition of 3 µL of CellTiter-Glo (Promega). After a 15 min incubation at room temperature, samples were analyzed for luminescence intensity using a ViewLux High-throughput CCD imager equipped with clear filters.
# % is set by controls: 0 for no effect and ±100 for the full control effect; potency is the fitted concentration of half-maximal effect.
SMILES,"activity change, negative = cytotoxic",Potency
CCOc1cc(OCC)c(C(=O)CCC(=O)O)cc1OCC,16.4% (inactive),
NC(=O)C1(N2CCCCC2)CCN(CCCC(=O)c2ccc(F)cc2)CC1,3.95% (inactive),
NS(=O)(=O)Cc1noc2ccccc12,-5.89% (inactive),
Cc1c[nH]c2ccccc12,-4.85% (inactive),
CCOc1ccccc1C(N)=O,,30.7 µM (active)
O=C1c2cccc3c2[C@H](CCC3)CN1[C@@H]1CN2CCC1CC2,-25.9% (inactive),
CCNC(=O)/C=C/c1cccc(Br)c1,-20.5% (inactive),
CCCCCCCCCCCCCCC[C@H](O)[C@@H](N)CO,-14.6% (inactive),
NCc1ccccc1Sc1ccccc1CO,-16.7% (inactive),
CCCCCCCCCCCCCC(=O)OC(C)C,-10.6% (inactive),
O=S(c1cc(Cl)cc(Cl)c1O)c1cc(Cl)cc(Cl)c1O,1.23% (inactive),
COc1ccc(CN(CCN(C)C)c2ncccn2)cc1,-11.8% (inactive),
OC[C@H]1O[C@@H]2O[C@H]3[C@H](O)[C@@H](O)[C@@H](O[C@H]4[C@H](O)[C@@H](O)[C@@H](O[C@H]5[C@H](O)[C@@H](O)[C@@H](O[C@H]6[C@H](O)[C@@H](O)[C@@H](O[C@H]7[C@H](O)[C@@H](O)[C@@H](O[C@H]8[C@H](O)[C@@H](O)[C@@H](O[C@H]1[C@H](O)[C@H]2O)O[C@@H]8CO)O[C@@H]7CO)O[C@@H]6CO)O[C@@H]5CO)O[C@@H]4CO)O[C@@H]3CO,-10.2% (inactive),
Cc1cccc(C)c1NC(=O)CN1CCCCCC1,5.05% (inactive),
CN(C)CCOC(c1ccc(Cl)cc1)c1ccccn1 (stereo not given),-11.4% (inactive),
NC(=S)N/N=C/c1cccnc1,-9.23% (inactive),
COc1ccc(C(=O)c2ccccc2)c(O)c1,-23.4% (inactive),
NS(=O)(=O)c1cc2c(cc1Cl)NC(CC1CCCC1)NS2(=O)=O (stereo not given),-3.61% (inactive),
O=C1C(CCS(=O)c2ccccc2)C(=O)N(c2ccccc2)N1c1ccccc1 (stereo not given),-6.2% (inactive),
CC(=O)O[C@]1(C(C)=O)CC[C@H]2[C@@H]3C=C(Cl)C4=CC(=O)CC[C@]4(C)[C@H]3CC[C@@]21C,-10.7% (inactive),

SMILES,"activity change, negative = cytotoxic",Potency
O=c1[nH]c(=O)n([C@H]2C[C@H](O)[C@@H](CO)O2)cc1F,-10.3% (inactive),
O=C1[C@H](CC[C@H](O)c2ccc(F)cc2)[C@@H](c2ccc(O)cc2)N1c1ccc(F)cc1,-21.8% (inactive),
Cn1c(=O)c2[nH]c(Br)nc2n(C)c1=O,-5.7% (inactive),
Cc1ccccc1OCC(O)CO (stereo not given),6.54% (inactive),
CCCN(CCc1cccs1)[C@H]1CCc2c(O)cccc2C1,-27.8% (inactive),
CC1CCc2c(N3CCC(O)CC3)c(F)cc3c(=O)c(C(=O)O)cn1c23 (stereo not given),-0.724% (inactive),
CCCc1ncc(C[n+]2ccccc2C)c(N)n1,-4.12% (inactive),
CC(C)NCC(O)c1ccc2ccccc2c1 (stereo not given),-26.5% (inactive),
FC(F)(F)C(F)(F)C(F)(F)C(F)(F)C(F)(F)C(F)(F)C(F)(F)C(F)(F)Br,-6.94% (inactive),
CN1CCN(C2=Nc3ccccc3Sc3ccc(Cl)cc32)CC1,-15.3% (inactive),
O[C@@H](c1cc(C(F)(F)F)nc2c(C(F)(F)F)cccc12)[C@H]1CCCCN1,,30.7 µM (active)
O=C(O)CCNC(=O)c1ccccc1,-0.0751% (inactive),
C[C@]12CCC(=O)C=C1C=C[C@@H]1[C@@H]2CC[C@@]2(C)[C@H]1CC[C@@]21CCC(=O)O1,-8.19% (inactive),
O=C(O)C1(C(=O)O)CCC1.[NH2-].[NH2-].[Pt+2],3.32% (inactive),
N=C(N)N1CCc2ccccc2C1,-21.9% [at 6 µM] (inactive),
C[C@@H](O)[C@H]1C(=O)N2C(C(=O)O)=C([C@H]3CCCO3)S[C@H]12,-8.7% (inactive),
CC(C)n1c(/C=C/[C@@H](O)C[C@@H](O)CC(=O)O)c(-c2ccc(F)cc2)c2ccccc21,,3.44 µM (active)
CCCCCCCCCCCCCCCCO,-1.83% (inactive),
CCOC(=O)C(C#N)=C(c1ccccc1)c1ccccc1,-3.35% (inactive),
N#CCC(=O)NN,-3.58% (inactive),
